The panel holds about 83,000 compounds, 20% with a hit somewhere; the sample as a whole holds those more often.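 Method: cells in 96-well plates; compound added at one concentration; 48 h incubation; percent growth measured; values under 10 scored active.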 Unmarked numbers belong to inactive results. Calls of active or inactive are those of the source.
Tests used:
Experiment in all cases: NCI-60 one-dose screen, 48 h (100 = growth as untreated, 0 = no growth, -100 = all killed)
Settings in all cases: 10 µM unless noted
NCI-H23 lung = system: NCI-H23 lung
NCI-H226 lung = system: NCI-H226 lung
NCI-H322M lung = system: NCI-H322M lung
HOP-62 NSCLC = system: HOP-62 NSCLC
NCI-H460 lung = system: NCI-H460 lung
HOP-92 NSCLC = system: HOP-92 NSCLC
NCI-H522 lung = system: NCI-H522 lung
A549/ATCC NSCLC = system: A549/ATCC NSCLC
786-0 renal = system: 786-0 renal
COLO 205 colon = system: COLO 205 colon
DU-145 prostate = system: DU-145 prostate
K-562 leukemia = system: K-562 leukemia
MALME-3M melanoma = system: MALME-3M melanoma
MDA-MB-231 breast = system: MDA-MB-231 breast
RXF 393 renal = system: RXF 393 renal
SF-268 CNS = system: SF-268 CNS
SF-295 CNS = system: SF-295 CNS
SF-539 CNS = system: SF-539 CNS
UACC-257 melanoma = system: UACC-257 melanoma
M14 melanoma = system: M14 melanoma

| SMILES | growth (NCI-H23 lung) | growth (NCI-H226 lung) | growth (NCI-H322M lung) | growth (HOP-62 NSCLC) | growth (NCI-H460 lung) | growth (HOP-92 NSCLC) | growth (NCI-H522 lung) | growth (A549/ATCC NSCLC) | growth (786-0 renal) | growth (COLO 205 colon) | growth (DU-145 prostate) | growth (K-562 leukemia) | growth (MALME-3M melanoma) | growth (MDA-MB-231 breast) | growth (RXF 393 renal) | growth (SF-268 CNS) | growth (SF-295 CNS) | growth (SF-539 CNS) | growth (UACC-257 melanoma) | growth (M14 melanoma) |
| --- | --- | --- | --- | --- | --- | --- | --- | --- | --- | --- | --- | --- | --- | --- | --- | --- | --- | --- | --- | --- |
| COc1ccc(N=Nc2c(N)nn3c(-c4ccc5c(c4)C=S=C5)ccnc23)cc1 | 27% | 22.8% | 49.1% | 42.5% | 35.3% | 4.83% (active) | -12.6% (active) | 43% | 55.7% | 54.8% | 35.4% | 15.4% | 43.9% | 25% | 12.2% | 67.7% | 33.8% | 22.6% | 85.3% | 58.9% |
| COc1cncc(-c2ccc3ncnc(N4CCc5ccc(Cl)cc54)c3c2)c1 | 8.73% (active) | 31.8% | -2.19% (active) | 51.3% | 51.8% | -56.9% (active) | 36.6% | 29.9% | -74.2% (active) | 38.4% | 24.6% | 12.6% | 44.2% | 29.4% | -18.1% (active) | 46.7% | 20.3% | 33.2% | 63.5% | -52.4% (active) |
| O=C(N/N=C/c1ccc(Br)o1)c1[nH]c2ccc(Br)cc2c1-c1ccccc1 | -37% (active) | -42.6% (active) | 15% | -28.6% (active) | -63% (active) | -4.09% (active) | -61.5% (active) | -4.05% (active) | -52.7% (active) | -13.5% (active) | -44.6% (active) | 7.92% (active) | 0.448% (active) | -73.4% (active) | -43.2% (active) | -12.2% (active) | -25.8% (active) | -99.5% (active) | 26.2% | 6.88% (active) |
| CS(=O)(=O)Nc1cccc(-n2cnc3cc(-c4ccc(O)cc4)ccc32)c1 | 35.3% | 33% | 53.1% | 32.1% | 20.3% | 96.8% | 25% | 53.7% | 44.7% | 31.5% | 29.2% | 18% | 27.3% | 49.3% | -14.2% (active) | 50.3% | 32% | 0.311% (active) | 70.5% | 26.2% |
| Cn1cc(-c2cc(N)n3nc(-c4c[nH]c5ccccc45)cc3n2)c2ccccc21 | -73.4% (active) | -38.6% (active) | -80% (active) | -85.4% (active) | -66.6% (active) | -59.5% (active) | -85.1% (active) | -75.2% (active) | -81.6% (active) | -88.6% (active) | -89.1% (active) | 11.4% | -94.8% (active) | -89.8% (active) | -72.5% (active) | -51.3% (active) | -90.3% (active) | -99.5% (active) | -92% (active) | -81.5% (active) |
| Nc1nc2cc(-c3ccc4ncnc(NCc5ccccc5)c4c3)ccc2o1 | 24.4% | -45.9% (active) | -19.8% (active) | -46.1% (active) | 7.02% (active) | -39.5% (active) | -12.1% (active) | 11.4% | 9.02% (active) | 52.9% | 15.9% | 25.9% | -23.8% (active) | -48.8% (active) | -75.6% (active) | 25% | -42.3% (active) | -86.5% (active) | 68.4% | 22.4% |
| CCCCCCCCc1ccc(C(=O)Nc2cccc(O)c2)cc1 | 78.9% | 67.8% | 95.9% | 101% | 90.5% | -4.35% (active) | 23% | 90.3% | 73.5% | 121% | 80.1% | 22.6% | 77.1% | 78.9% | 86.6% | 93.1% | 75% | 79.7% | 79.3% | 76.4% |
| COc1sc(/C=N/NC(=O)c2[nH]c3ccc(Br)cc3c2-c2ccccc2)cc1Br | -14.1% (active) | 14.7% | 31.4% | 12.2% | -7.71% (active) | 63.7% | -35.8% (active) | 6.26% (active) | -1.7% (active) | 0.155% (active) | -8.01% (active) | 7.79% (active) | 48% | -13.3% (active) | -0.818% (active) | 3.22% (active) | -15% (active) | -64.1% (active) | 52.7% | 10.7% |
| COC(=O)c1c(C(=O)OC)c2ccc3c4ccccc4ccc3n2c1C(=O)OC | 102% | 100% | 101% | 110% | 111% | 97.5% | 100% | 97.2% | 100% | 115% | 121% | 117% | 96% | 110% | 74.9% | 103% | 93.5% | 99.3% | 101% | 102% |
| COC(=O)CSC1=C(C)C(=O)C(OC)=C(OC)C1=O | 94.3% | 93.1% | 93.1% | 85.3% | 96.8% | 75.5% | 72.2% | 90.4% | 99.9% | 102% | 103% | 13.6% | 89.9% | 85.4% | 105% | 100% | 106% | 98.1% | 78.1% | 91.1% |
| CCOc1ccccc1[C@H]1C(C(=O)c2ccc(Cl)cc2)C2(N[C@@H]1c1ccccc1)C(=O)Nc1ccc(Cl)cc12 (stereo not given in full) | 21.5% | 20.3% | 48.7% | 42.6% | 17.3% | 2.97% (active) | 34.1% | 40.5% | 35% | 15.3% | 45.2% | 6.17% (active) | 45.7% | 28.8% | 2.56% (active) | 46.6% | 11.1% | 37.2% | 69.5% | 22.5% |
| O=C(NNC(=S)NC(=O)c1ccccc1)c1ccc(OCc2nc3ccc(Cl)cc3[nH]2)cc1 | -71.3% (active) | -43.9% (active) | -41.5% (active) | -64.3% (active) | 11.6% | -10.8% (active) | 1.39% (active) | -29.2% (active) | 0.779% (active) | -22.5% (active) | 26.3% | 4.64% (active) | -75.4% (active) | -71.2% (active) | -56.7% (active) | -2.2% (active) | -80.9% (active) | -91.2% (active) | -24.8% (active) | -54.5% (active) |
| Cc1cc(C(NC(=O)CCCCCNc2cccc3c2C(=O)N(C2CCC(=O)CC2=O)C3=O)c2cccc(N(C)C)c2)c(O)c2ncccc12 (stereo not given) | 24% | -1.45% (active) | 13.7% | -22.6% (active) | 5.72% (active) | -10.4% (active) | 13% | 11.7% | 2.23% (active) | 7.54% (active) | 27.5% | 9.86% (active) | -11.8% (active) | -22.2% (active) | 32.1% | 20.5% | 2.01% (active) | 1.5% (active) | 1.91% (active) | -26.5% (active) |
| O=C(Nc1nc2ccc([N+](=O)[O-])cc2s1)Nc1ccccc1F | 6.62% (active) | 10.9% | 8.1% (active) | 6.89% (active) | 2.96% (active) | -3.78% (active) | -16.6% (active) | 12.2% | 7.95% (active) | 21.9% | 25.8% | 7.7% (active) | -2.16% (active) | 4.62% (active) | 5.7% (active) | 29.5% | 3% (active) | -8.34% (active) | -4.98% (active) | 16.5% |
| OC1CCC(Cn2c(C(F)(F)F)cc3c(Cl)ncnc32)CC1 (stereo not given) | -26% (active) | 64.4% | -13.9% (active) | 13.3% | -43.6% (active) | 78.2% | -81.3% (active) | 94% | 92.7% | 60.2% | 10.5% | -3.95% (active) | 79.3% | 2.76% (active) | 63.1% | -36.4% (active) | 75.6% | 75.6% | 9.12% (active) | -44.1% (active) |
| Cc1ccc(Cl)cc1NC(=O)N/C(N)=N/c1nc2ccccc2s1 | -9.8% (active) | 0.832% (active) | 18.6% | -11.7% (active) | -8.76% (active) | -23% (active) | -61.9% (active) | -36.9% (active) | -2.48% (active) | -91.1% (active) | -35% (active) | 4.45% (active) | 15.6% | -42.7% (active) | -28.5% (active) | 15.4% | -49.6% (active) | -51.2% (active) | 44.8% | -17.1% (active) |

From PubChem BioAssay (NCI)
